Laboratory results published in ChEMBL document CHEMBL3988442, “University of Dundee, Small-Polar-MMV Screening Library” (2021).
In all, about 48,000 compounds went through this assay and about 13,000 (27%) showed an effect of 50% or more. The list shows a part of the results.

System: Wolbachia pipientis
Assay: Anti-Wolbachia Cell-Based Screen
Assay type: functional
Design: scale not given: in the data most compounds retested in dose-response had high values
Conditions: 5 µM

| SMILES | Percent Effect [%] |
| --- | --- |
| CC(C)Nc1ccc(-c2ccnc3c2ccn3C)nn1 | -2.658 |
| CC(C)CCN(C)Cn1ncc2cn(-c3ccccc3)nc2c1=O | 5.11 |
| Cc1cnc(N2CCC(OCCN3CCCCC3)C2)nc1C (configuration not stated) | 11.15 |
| COc1ccccc1NC(=O)NCc1cn[nH]c1 | 15.69 |
| COc1cc(CNc2cnn(C(C)(C)C)c(=O)c2Cl)ccn1 | -46.44 |
| O=C(O)CCN(Cc1ccc(F)c(F)c1)C(=O)C1CC1 | 170.7 |
| COCCOCC(=O)NC(C#N)c1cccc(Cl)c1Cl (configuration not stated) | -5.462 |
| CCc1ncnc2c1CCN(Cc1ccc3c(c1)OCO3)CC2.O=C(O)C(F)(F)F | 106.3 |
| CC(C)n1ncc2c1NC(=O)C(C#N)C21CCCCC1 (configuration not stated) | 14.23 |
| CCCC1CCCN(C(=O)Nc2ccnc(C(=O)N(C)C)c2)CC1 (configuration not stated) | -1.886 |
| c1csc(-c2nc(CN3CCOC(Cn4cccn4)C3)cs2)c1 (configuration not stated) | 96.48 |
| COc1ccc(NC(=O)Cn2nc(C)c(C)cc2=O)cc1Cl | -5.001 |
| CN1CCC(N(C)CCC(=O)N2CCN(Cc3cccc(F)c3)CC2)C1 (configuration not stated) | -12.08 |
| Cn1ccnc1CCNC(=O)NCCC1CCCCO1 (configuration not stated) | -7.857 |
| CCn1c(C2CCN(C(=O)c3cc(CC(C)C)no3)CC2)nn(C)c1=O | 80.93 |
| Cc1noc(C)c1CN1CCc2ncc(CN(C)C)n2CC1.O=C(O)C(F)(F)F.O=C(O)C(F)(F)F | -8.609 |
| CNC(=O)c1ccc(S(=O)(=O)NCCc2ccccn2)cc1 | -1.31 |
| Cc1cnn(CC2CCCN2C(=O)c2cccc(-n3ccc(C)n3)c2)c1 (configuration not stated) | 119 |
| COc1ccc(Br)cc1CN(C)C(C)c1nc(C)no1 (configuration not stated) | 6.293 |
| Cc1nc(NC(=O)c2c(-n3cnnn3)sc3c2CCC3)sc1C | 89.24 |
| CC(C)N(C)S(=O)(=O)N(Cc1cccs1)CC1CCCO1 (configuration not stated) | 1.212 |
| Cc1cc(C)c(C(=O)NC2CCCc3nc(N(C)C)ncc32)cc1C (configuration not stated) | -4.078 |
| Cn1ccc(CNC(=O)Nc2ccc(S(=O)(=O)C(F)F)cc2)c1 | -20.88 |
| CC(C)NC(=O)N1CCN2C(=O)OC[C@H]2C1 | -2.318 |
| CCOCC1CN(C(=O)CS(C)(=O)=O)Cc2cnn(C)c21.O=C(O)C(F)(F)F (configuration not stated) | 16.84 |
| Cc1ncnc2c1CCN(C(=O)CN(C)C)CC2.O=C(O)C(F)(F)F | -6.566 |

| SMILES | Percent Effect [%] |
| --- | --- |
| O=S(=O)(c1ccc(-c2nc3c([nH]2)CCNC3)cc1)N1CCCC1 | -8.56 |
| CN(Cc1ccc(N2CCCCC2)cc1)Cc1noc(C(C)(C)C)n1 | 16.16 |
| NC(=O)N1CC[C@H]2CO[C@H](CNC(=O)c3ccnnc3)[C@H]2C1 | -2.645 |
| CN1C[C@H](COCC2CC2)[C@H]2CCN(Cc3ccco3)CC[C@H]2C1=O | -20.01 |
| COCCOc1ccccc1CNCc1c(C)nn(C)c1N(C)C | 3.924 |
| O=C(O)C(F)(F)F.c1ccc(C[C@H]2CN(C3CCOCC3)CC[C@H]2OCC2CC2)cc1 | -4.378 |
| CCN(CC)CCNC(=O)c1ccc(Cl)c(NS(C)(=O)=O)c1 | -1.52 |
| CN1CCOC(C)(C(=O)Nc2nccs2)C1 (configuration not stated) | 89.7 |
| CSCCC(NC(N)=O)C(=O)NCc1c(C)nn(-c2ccccc2)c1C (configuration not stated) | -8.181 |
| Cc1nc(CN2CCCN(Cc3nc4c(F)cccc4[nH]3)CC2)no1 | 93.2 |
| Cn1cc(CN2CCc3c(COCC4CC4)cncc3C2)cn1.O=C(O)C(F)(F)F.O=C(O)C(F)(F)F | 4.622 |
| CCOc1ncccc1NC(=O)NC1CCN(C(C)=O)CC1 | 106.2 |
| Cc1cc(C[C@@H]2CCC[C@H]2NCc2ccccc2C)on1.O=C(O)CC(O)(CC(=O)O)C(=O)O | 135 |
| CCOCc1ccccc1NC(=O)NC1CCN(c2ccccc2)C1 (configuration not stated) | 9.486 |
| Cc1nccc(C2CN(S(=O)(=O)N(C)C)C2)n1 | 92.05 |
| O=S(=O)(Cc1ccccc1)c1nnc(N2CCOCC2)s1 | 4.64 |
| Cc1cc(F)ccc1N1CCCC(NC(=O)CCCn2ccnc2)C1 (configuration not stated) | 114.8 |
| CN(Cc1cnn(C)c1)C(=O)CN1CCCC1Cn1cncn1 (configuration not stated) | -17.06 |
| O=S(=O)(NC1CCC2(CC1)OCCO2)c1ccccc1Br | -6.742 |
| Cc1cnn(CC(=O)N2CCC3(CCC(=O)N(C4CCCC4)C3)CC2)c1 | -24.67 |
| CSCC(C)(O)CNC(=O)c1ccc(F)cc1Br (configuration not stated) | -10.01 |
| O=C(CCN1C(=O)CCC1=O)Nc1ccc(Oc2ccc(Cl)cc2)nc1 | -10.42 |
| CCCNC(=O)c1cc2c(s1)CCN2C(=O)c1ccccc1 | 88.89 |
| O=C(O)C(F)(F)F.O=C(c1ccccn1)N1CC[C@H]2[C@H]1CCN2S(=O)(=O)C1CC1 | -10.64 |
| Fc1cccc(-n2ccc(CN3CCCCC3Cn3cncn3)n2)c1 (configuration not stated) | -7.7 |
| Cc1nc(CN2C(=O)C[C@@H]3[C@@H]2CCN3C(=O)C2CCOCC2)cs1 | 6.269 |

| SMILES | Percent Effect [%] |
| --- | --- |
| Cc1ccccc1CS(=O)(=O)CC(=O)NC1CCCCNC1=O (configuration not stated) | 5.447 |
| Fc1ccc(CN2CCO[C@H]3[C@H](OCCN4CCCC4)CC[C@@H]32)cc1.O=C(O)C(F)(F)F.O=C(O)C(F)(F)F | -15.45 |
| Cc1ccc(S(=O)(=O)N2CCCC(c3n[nH]cc3C(=O)N(C)C)C2)cc1 (configuration not stated) | 125.7 |
| CCOCC1CN(S(=O)(=O)N(C)C)Cc2cnn(CC3CC3)c21.O=C(O)C(F)(F)F (configuration not stated) | -12.89 |
| Fc1cccc(N2CCc3ncnc(N4CCOCC4)c3CC2)c1 | 24.23 |
| CCc1noc(CN(C)C(=O)COc2cccc(Cl)c2C)n1 | 4.111 |
| Cc1ccc(CC(=O)NCC(Cc2ccc(F)cc2)C(N)=O)cn1 (configuration not stated) | 110.1 |
| O=C(Cc1ccccc1)N1CCC2(CC(=O)N(c3ccsc3)C2)C1 (configuration not stated) | 4.465 |
| O=C1CN(C(=O)OCc2ccccc2)CC(O)CN1Cc1ccco1 (configuration not stated) | 93.23 |
| COCc1ccccc1NC(=O)NCc1ccc(OCC2CC2)nc1 | 7.542 |
| CC(C)N1CCC(c2cc(C(F)(F)F)n3ccnc3n2)CC1 | 75.91 |
| CCN1CC(C(=O)NCCCc2nc(C)c(C)s2)CC1=O (configuration not stated) | -10.95 |
| CN(Cc1nc(-c2ccccc2)c[nH]1)C(=O)NCC(=O)NC(C)(C)C | -12.98 |
| Cn1cc(CN2CCn3cc(CNC(=O)CC4CC4)nc3C2)cn1.O=C(O)C(F)(F)F | -2.745 |
| COc1ccc(C(=O)N(C)Cc2ncc(C)c(OC)c2C)c(OC)c1 | 77.44 |
| COc1ccc2c(=O)n(CC3CC3)ccc2c1OC | 8.638 |
| Cn1nc(CNC(=O)c2nc3ccccc3s2)c2c1CCOC2 | -7.604 |
| COCC1CN(C(=O)c2cccc(C)n2)Cc2ncnn2C1 (configuration not stated) | -6.948 |
| COc1cccc(O)c1CN1CCCC(Nc2cccc(F)c2)C1 (configuration not stated) | -13.27 |
| c1ccc(-n2cncn2)c(CNCCn2cccn2)c1 | -10.78 |
| CC1CCCN(c2ccccc2OCC(=O)NC2CC2)C1 (configuration not stated) | -2.178 |
| O=C(CCn1cc(Cl)cn1)Nc1nncs1 | -12.52 |
| O=C(Nc1ccc2c(c1)OCO2)N1CCN(CCc2ccccc2)CC1 | 10.38 |
| Cc1csc(C2CCCN(C(=O)c3cnc4n[nH]c(C)c4c3)C2)n1 (configuration not stated) | -1.582 |
| Cc1ccsc1CN1CC[C@H]2O[C@H](C(=O)N3CCCO3)CC[C@H]21 | -0.787 |
| O=C(NCCCn1ccnc1)N1CCCC1c1ccncc1 (configuration not stated) | 0.09304 |

| SMILES | Percent Effect [%] |
| --- | --- |
| Cc1ccc(CNC(=O)C2CCNC(=O)C2)c(OCCC(C)C)c1 (configuration not stated) | 103.9 |
| O=C(c1ccc[nH]1)N1C[C@H]2CC[C@@H]1CN(c1ncccn1)C2 | -10.43 |
| O=C(c1ccc(-n2cnnc2)cc1)N1CCCC(n2ccnc2)C1 (configuration not stated) | 107.8 |
| Cc1ccccc1CN1CCCN(CCN2CCOC2=O)CC1 | 6.019 |
| CCc1nc(C)c(C(=O)NCCN2CCCC2)s1 | 119.2 |
| CCC(CC)(CNC(=O)OC(C)(C)C)NC(=O)c1cnccn1 | 8.305 |
| O=C(NCc1cc[nH]n1)N1CCCC(N2CCCC2)C1 (configuration not stated) | 111.7 |
| Cc1nn(C)c(N(C)C)c1CNCc1cccc(Cl)c1 | 10.47 |
| Cn1nccc1C(=O)N1CCCC1c1ccc(C(=O)N2CCOCC2)s1 (configuration not stated) | -16.33 |
| CCOc1cccc(CN2CCCC(Nc3ccc(F)cc3)C2)c1O (configuration not stated) | -11.06 |
| O=C(NCCOc1ccc(F)cc1)C1CCCN(C(=O)C2CC2)C1 (configuration not stated) | -0.9975 |
| CCn1nc(C)cc1C(=O)N1CCCN(CCCc2ccccc2)CC1 | 0.5946 |
| CCN(C(=O)Cc1ccc(NCc2ncc[nH]2)cc1)c1ccccc1 | -2.92 |
| Cc1cccnc1CNc1cc(N2CCCC2CO)ncn1 (configuration not stated) | -0.7119 |
| CCOCCCn1c(NC(=O)c2ccc(C)nc2)nc2ccccc21 | 6.919 |
| CS(=O)(=O)NC1CCN(C(=O)CCC2CCCO2)CC1 (configuration not stated) | 10.42 |
| COCCC(=O)N1CCCC([C@@H]2C[C@H](C(F)F)n3ncnc3N2)C1 (some centres not stated) | 128.9 |
| CSc1nccc(N2CCC(=O)N(CC3CC3)C(C(C)C)C2)n1 (configuration not stated) | 8.272 |
| Cc1cc(C(F)(F)F)nn1CCCNC(=O)C1CCCO1 (configuration not stated) | 89.22 |
| CO[C@H]1CCN(Cc2c(C)noc2C)[C@@H]2CN(Cc3ccncc3)C[C@H]12.O=C(O)C(F)(F)F.O=C(O)C(F)(F)F.O=C(O)C(F)(F)F | 106.3 |
| CCC(NC(=O)C1CCN(S(=O)(=O)N(C)C)CC1)c1ccc(C)c(C)c1 (configuration not stated) | -8.706 |
| CCOc1cc(C)c(-c2cc(N)[nH]n2)cc1OCC | 103.8 |
| CCn1ncc(Br)c1CN(C)S(=O)(=O)c1ccc(C)cc1 | 6.609 |
| CN(C)c1ncc(CN2CCC(c3nnsc3S(C)(=O)=O)CC2)cn1 | -8.857 |
